The entries come from a sample that favours hits as a whole.
Tg IFNy HTS: blocks Toxoplasma gondii growth in the presence of IFN-gamma; hit rate 3.8% among 69,000; AID 1259416; activity change, negative = inhibition, % (no concentration beside the values); Toxoplasma gondii growth in IFN-gamma-treated host cells; stronger effect = lower value; in the data active = activity change below about -70%, passing the limit was not always enough;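 also: host cells are HeLa cells infected with Toxoplasma gondii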
Active calls of the source: *; i = inactive; ! = repeats disagree.

SMILES	Tg IFNy HTS
Cc1nc(-c2cccc(F)c2)sc1CCNC(=O)c1ccc(C(C)(C)C)cc1	-43
Cc1cc2nc(-c3cccc4ccccc34)[nH]c2cc1C	-39
COc1ccc(-c2nc3c(s2)CN(S(=O)(=O)c2cccc(C)c2)CC3)cc1OC	-89*
Cc1cccc(C(=O)N2CCC3(CC2)Nc2ccc(C)c(C)c2-n2cccc23)c1	24
Cc1ccsc1CNS(=O)(=O)c1cccc2nonc12	41
C[C@@H]1CN([C@@H](C)CO)C(=O)c2c(c3ccccc3n2C)-c2ccccc2CO[C@@H]1CN(C)C(=O)[C@@H](Cc1ccccc1)N(C)C	-31
O=C(c1cccnc1Oc1ccccc1)N1CCN(C2c3ccccc3-c3ccccc32)CC1	-34
NC(=O)N/N=C/c1ccc([N+](=O)[O-])o1	-73*!
COc1cccc(-c2nc3c(s2)CN(S(=O)(=O)c2ccc(OC)c(OC)c2)CC3)c1	-20
Cc1noc(C)c1CCNc1ncc2c(n1)c1ccc(Cl)cc1n1ccnc21	-73*
Cc1cccc(CN2CCC3(CC2)CC(NC(=O)c2ccnnc2)C3)n1	0
Cc1ccc(C)c(-c2coc(-c3ccc(NC(=O)Nc4ccccc4)cc3)n2)c1	1
COc1ccc(C)cc1NC(=O)Nc1ccc(-c2nc(-c3cc(C)ccc3C)co2)cc1	-72*
Cc1ccc(CN2CCC3(CC2)CC(c2cccnc2)C(=O)N3)o1 (configuration not stated)	0
Cc1ccccc1Oc1ncccc1CNC(=O)C1COc2ccccc2O1 (configuration not stated)	4
CN(C(=O)c1nc(C2CC2)nn1-c1ccc2c(c1)OCCO2)c1ccccc1	-9
Cc1ccc(C)c(C(NC(=O)Cc2c(C)nc3nc[nH]n3c2=O)c2ccncc2)c1 (configuration not stated)	15
COc1ccc(-c2nc(N(Cc3ccco3)CC3CCCO3)c3ccccc3n2)cc1 (configuration not stated)	1
Cc1ccc(-c2coc(-c3ccc(NC(=O)Nc4ccccc4)cc3)n2)cc1	16
CCOC(=O)c1cc(Cl)c(NC(=O)C(F)(F)F)c(Cl)c1	-22
Cc1c(-c2ccccc2)n(CC(O)CN)c2ccccc12 (configuration not stated)	-48
Cc1ccc(-c2nc(Cn3nnc(C(=O)NCc4ccco4)c3C)c(C)o2)cc1	0
Cc1ccc(NC(=O)N2CCC3(CC2)Nc2ccccc2-n2cccc23)cc1C	135
CSc1cc(-c2ccc(Cl)cc2)[nH]c(=O)c1C#N	56
O=C(CN1CCOc2ccccc2C1)N1CCC(Oc2ncccn2)CC1	-3
SMILES	Tg IFNy HTS
COc1ccc(-c2c(N)n[nH]c2C)cc1OC	-14
Cc1cccc(CN2CCCC3(CCN(c4cncnc4)C3=O)C2)n1 (configuration not stated)	-3
Cc1cccc(Nc2ccc(C3CCCN(C(=O)CCc4nnc(C(C)C)o4)C3)nc2)n1 (configuration not stated)	0
Cc1ccc(C(=O)NCCc2csc(-c3ccc(F)cc3)n2)cc1	-65
O=C(NCC[C@@H]1CC[C@@H](NC(=O)c2ccccc2F)[C@H](CO)O1)c1cnccn1	-3
C[C@H](CO)N1C[C@H](C)[C@H](CN(C)Cc2ccc(F)cc2)Oc2cc(C#CC(C)(C)O)ccc2S1(=O)=O	275
CCCCNS(=O)(=O)c1ccc(S(=O)(=O)NCc2ccncc2)cc1	-80*
COc1cc(NC(=O)c2nc(-c3cccc(F)c3)n3c2CCCCC3)cc(OC)c1OC	-105*
Cc1ccsc1CN1CCC2(CC1)CC(OCC1CC1)CO2 (configuration not stated)	-8
COCCNC(=O)c1cncc(NS(=O)(=O)c2ccc(NC(C)=O)cc2)c1	33
Cc1ccc(-c2nc(C)c(CCNC(=O)C(=O)NC(C)c3ccccc3)s2)cc1 (configuration not stated)	-6
CC(C)(C)c1ccc(-c2noc(CSc3ccccn3)n2)cc1	178
COc1ccc(-c2nc(C)c(CCNS(=O)(=O)c3ccc(C)cc3)s2)cc1OC	i
O=C(c1cccs1)N1CCC2(CCC2NS(=O)(=O)c2ccccc2)CC1 (configuration not stated)	0
Cc1ccc(NC(=O)CN2CCC3(CC2)N=C(c2cccc(F)c2)C(=O)N3)cc1C	38
Cc1nc(CCNC(=O)C2CCN(S(=O)(=O)c3ccc(Cl)s3)CC2)cs1	8
COc1ccccc1Nc1nnns1	12
CCCC(=O)N1CCc2c([nH]c3ccccc23)C12C(=O)Nc1ccc(Br)cc12 (configuration not stated)	-82*
C[C@@H]1CN([C@@H](C)CO)S(=O)(=O)c2ccc(C#CC3(O)CCCC3)cc2O[C@H]1CN(C)C(=O)Nc1cccc(F)c1	-92*
O=C(c1ccccc1)N1C[C@H]2[C@@H](c3ccccc31)[C@@H](CO)N2Cc1ccccn1	1
O=C(c1ccc(-c2ccccc2)c(F)c1)C1CCCN(Cc2ccncc2)C1 (configuration not stated)	-56
CN(C)C(=O)COCc1cncc2c1CCN(c1ccccn1)C2	-49
Nc1nc2c(cnn2CCc2ccccc2)c2nc(-c3ccco3)nn12	-12
CCS(=O)(=O)N1CCc2nc(N3CCOCC3)nc(NC3CC3)c2C1	-5
C=CCOC1C2CCC1N(C(=O)c1ccccn1)C2 (configuration not stated)	34
SMILES	Tg IFNy HTS
Cc1ccc2c(Cl)cc(Cl)c(O)c2n1	-81*
O=C1Cc2cc(-c3ccc4c(c3)OCO4)ccc2N1	-75*
COc1ccc2c(c1)NC1(CCN(C(=O)c3ccc(C)c(C)c3)CC1)c1cccn1-2	23
COc1ccc(C(=O)N2CCc3c([nH]c4ccccc34)C2c2ccc(F)cc2)cc1 (configuration not stated)	-130*
COCCN1C(=O)CCc2cc(NS(=O)(=O)Cc3cc(F)cc(F)c3)ccc21	-1
CCOc1ncnc2c1CCN(S(=O)(=O)C1CC1)CC2	267
C[C@H]1CN([C@@H](C)CO)C(=O)c2cccc(NC(=O)Nc3ccc(C(F)(F)F)cc3)c2O[C@H]1CN(C)S(=O)(=O)c1cn(C)cn1	8
CC(=O)Nc1ccc(S(=O)(=O)c2ccc(NC(C)=O)cc2)cc1	8
N#C[C@@H]1[C@@H](c2ccccc2-c2ccccc2F)[C@@H](CO)N1C(=O)C1CCC1	12
O=C(CN1CCOCC1)N[C@H]1CC[C@@H](CCn2cc(C3CC3)nn2)O[C@H]1CO	4
CC(=O)N1CCC2(CC1)CC(COCC1CC1)N(CC1CC1)C2 (configuration not stated)	-1
Nc1ccc2ncnc(NCCc3ccc(Oc4ccccc4)cc3)c2c1	-71*
Cc1nc(-c2ccc(F)cc2)sc1CCNC(=O)C(=O)Nc1ccccc1Cl	7
CC(=O)NCC(=O)N1CC[C@@H](O)[C@@H]1Cc1ccccc1	4
COCC1(C(=O)N2CCNC(=O)C2CC(=O)OC)CCC1 (configuration not stated)	5
CC(C)n1nc(CNc2ncccn2)c2c1CN(C(=O)N(C)C)CC2	-76*
CC(Cn1cncn1)C(=O)NC(C)C1CC2CCC1C2 (configuration not stated)	1
C/C(=N\NC(=S)N1CCC1)c1ccccn1	-80*
Cc1noc(-c2cc(=O)n(CC(=O)Nc3ccc(C(C)C)cc3)c3ccccc23)n1	-32
COc1ccc(-c2nc(C)c(CCNC(=O)C(=O)Nc3cccc(F)c3)s2)cc1	34
O=C(Nc1cccc(F)c1)N1CC(C(=O)N2CCOCC2)C2(CCOCC2)C1 (configuration not stated)	-6
COc1ccc(CN(C)C[C@H]2OCCCC[C@@H](C)Oc3ccc(NC(=O)C4CCCCC4)cc3C(=O)N([C@H](C)CO)C[C@H]2C)cc1	39
CCN(CCn1cccn1)C(=O)c1c(O)cccc1O	5
CC(C)C(=O)c1cc(-c2csc(-c3cnccn3)n2)n2ccccc12	-14
c1c(CN2CCC(c3nnc4n3CCCCC4)CC2)nn2c1CNCCC2	-7

Screens from PubChem BioAssay.
